Compound activity: PubChem, Milwaukee Institute for Drug Discovery
HCV NS3h FP – blocks HCV NS3 helicase binding to DNA; 16,000 tested, 1.6% active; AID 687043; inhibition, % at 100 µM; NS3h Cy5-dT15 DNA binding, fluorescence polarization;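 active means inhibition above the average over every tested compound plus 3 SD, cut at about 40% in these data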
Cy5 interf NS3h – Cy5 fluorescence interference, HCV helicase counter-screen; Cy5-dT15 DNA with NS3h; actives lie on both sides; signal over control mean, under 1 quenches; fluorescence interference ratio at 100 µM; 16,000 tested, 6% active;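 active means compound fluorescence over control fluorescence at most 0.8, a quencher, or at least a set upper limit, an enhancer; inactive means ratio between 0.8 and the set upper limit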
Active calls of the source: *. The list is not random: actives were taken first. Their share in the collection is about 7.6%.

SMILES | HCV NS3h FP | Cy5 interf NS3h
Cc1csc(Nc2ccccc2)[n+]1CCO | 4.4 | 1.21*
Cc1oc2c(CN3CCN(C)CC3)c(O)ccc2c(=O)c1-c1nc2ccccc2s1 | 8.8 | 0.926
COc1ccccc1C=C1C(=O)c2ccccc2C1=O | 25.8 | 0.986
CCOc1ccc(NC(=S)NC(=O)/C=C/c2ccc(C)cc2)c([N+](=O)[O-])c1 | 12.4 | 0.935
Cc1ccc(-c2ccc(/C=C3\C(=O)NN(c4ccccc4)C3=O)o2)c([N+](=O)[O-])c1 | 25.2 | 0.916
Cc1ccc(NC(=O)c2ccco2)cc1NC(=O)c1ccccc1 | 8.7 | 0.78*
O=C(N1CCSCC1)C(F)(F)C(F)(F)C(F)(F)C(F)(F)F | 12.0 | 0.795*
CCOc1ccc(CN2CCN(S(C)(=O)=O)CC2)cc1 | -0.6 | 0.706*
Cc1cccc(-n2c(O)c(C3=c4ccccc4=NC3=O)sc2=O)c1 | 4.1 | 0.921
Cc1ccc(CNC(=O)C(=O)N2CCCC2)cc1 | 4.4 | 1.27*
O=C1C2=C(C(c3ccccc3)=NCCN2)C(c2ccc(O)cc2)N1c1ccccc1 (stereo not drawn) | -2.8 | 0.96
Cc1ccc(C(=O)N/C(=C\c2ccc(C(C)C)cc2)C(=O)NCC(C)C)cc1 | 9.7 | 0.9
O=C(N/N=C\c1ccc(O)c([N+](=O)[O-])c1)/C(=C\c1ccc2c(c1)OCO2)NC(=O)c1ccccc1 | 4.6 | 1.01
Cc1ccc(S(=O)(=O)N=Nc2c(O)[nH]c3ccc(Br)cc23)cc1C | -5.9 | 0.984
CSc1ccccc1NC(=O)c1nn2c(c1Br)NC(c1cccs1)CC2C(F)(F)F (stereo not drawn) | 8.7 | 0.738*
O=C1/C(=C/c2cccc([N+](=O)[O-])c2)SC(=S)N1C1CCS(=O)(=O)C1 (stereo not drawn) | 15.4 | 0.348*
COC(=O)c1ccc(N(C(=O)C(F)(F)F)C2C=CS(=O)(=O)C2)cc1 (stereo not drawn) | -7.4 | 1.03
O=C1C(=O)N(c2nncs2)C(c2ccc(F)cc2)C1=C(O)c1ccccc1 (stereo not drawn) | 5.8 | 0.972
O=C1NC(=S)S/C1=C/c1ccc(-c2ccc([N+](=O)[O-])cc2Br)o1 | 32.2 | 0.987
COc1cccc(NC(=O)COc2cc(C)c(Cl)c(C)c2)c1 | 10.5 | 0.877
CCC1=NN2C(=N)/C(=C/c3ccc(-c4cccc([N+](=O)[O-])c4)o3)C(=O)N=C2S1 | -3.5 | 0.936
COc1ccc(/C=C/C(=O)N2CCC(C)CC2)cc1Br | 10.5 | 0.624*
Cc1ccc(/C(N)=N\OC(=O)c2cccc(F)c2)cc1 | 7.6 | 1.01
O=C1OC(c2ccccc2)=N/C1=C\c1cn(-c2ccccc2)nc1-c1cc2ccccc2oc1=O | 6.8 | 1.03
CCOC(=O)C1CCN(C(=O)C(c2ccccc2)c2ccccc2)CC1 | 7.3 | 1.11
SMILES | HCV NS3h FP | Cy5 interf NS3h
O=C1S/C(=C\c2ccc(Br)o2)C(=O)N1c1ccc(Cl)cc1 | 4.2 | 0.914
O=C(Nc1ccccc1)c1ccc(-c2ccccc2)cc1 | 2.5 | 1.23*
COc1ccc(OC)c(NC(=O)CN(c2cccc([N+](=O)[O-])c2)S(=O)(=O)c2ccccc2)c1 | 19.5 | 0.667*
Cc1ccc(OCCOCCOc2ccc(Cl)cc2/C=C2/SC(=S)NC2=O)cc1 | 23.4 | 0.966
CC(C)(C)c1cc(/C=N\O)c(C(C)(C)C)s1 | 30.4 | 0.826
COC(=O)C(CCCC(C(=O)OC)C(=O)OC)C(=O)OC | 2.2 | 0.678*
CC(NC(=O)NC(=O)c1cccc([N+](=O)[O-])c1)C1CC1 (stereo not drawn) | 9.6 | 0.641*
C/C(=N/N=C(\C)c1cccs1)C1C(=O)c2ccccc2C1=O | 4.1 | 1.04
CCOC(=O)c1c(N)sc(C(=O)Nc2cccc(OC)c2)c1C | 19.9 | 0.964
Cc1csc(NC(=O)c2c(O)c3ccccc3[nH]c2=O)n1 | -0.3 | 1.2*
CC(=O)Nc1ccc(C(=O)Nc2ccc([N+](=O)[O-])cc2)cc1 | -4.0 | 0.742*
CCOc1ccc2nc(NC3=NCCC(=O)N3)nc(C)c2c1 | -5.7 | 1.02
Cc1oc2ccc(O)c(CN(C)C)c2c1C(C)O (stereo not drawn) | 0.0 | 1.02
Cc1nc2sc3c(c2c2nncn12)CCCC3 | 5.9 | 0.664*
COc1ccc(NC(=O)COc2c(C)cc(C)cc2C)c(OC)c1 | 12.4 | 0.857
COc1ccc(Br)cc1C(=O)Nc1ccc2oc(-c3ccccc3F)nc2c1 | -86.7 | 1.21*
CCC1=NN(C(=O)c2cccc(O)c2)C(O)(c2ccncc2)C1 (stereo not drawn) | -4.3 | 0.997
COc1cccc(C2C(C(=O)Nc3ccccc3)=C(C)N=c3s/c(=C\c4ccc(N5CCOCC5)o4)c(=O)n32)c1 (stereo not drawn) | -1.9 | 1.01
O=C1C2C3C=CC(CC3)C2C(=O)N1/N=C\c1ccc(I)o1 (stereo not drawn) | -1.9 | 1.02
O=C(NCC1CCCO1)c1nc2nc(-c3ccccc3)cc(C(F)(F)F)n2n1 (stereo not drawn) | -1.6 | 0.922
CCOC(=O)c1c(-n2c(C)cc(/C=C(\C#N)C(=O)NCC3CCCO3)c2C)sc2c1CCCC2 (stereo not drawn) | 1.4 | 1.03
Cc1ccc(-c2ccc(/C=C3/SC(=S)NC3=O)o2)cc1Cl | 6.1 | 0.768*
O=C(Nc1ccc(-c2cnc(-c3ccc(NC(=O)c4ccccc4Cl)cc3)nc2)cc1)c1ccccc1Cl | 15.9 | 0.718*
Cc1ccccc1OCCOc1cccc(/C=C2/SC(=S)N(C)C2=O)c1 | 3.4 | 1.15
CN(C)c1ccc(/C=C2\C(=O)Oc3ccccc3C2=O)cc1 | 26.0 | 1.14
SMILES | HCV NS3h FP | Cy5 interf NS3h
Cc1nc(C=C2C(=O)C=Cc3ccccc32)c(O)o1 | -1.9 | 1.06
CC(C)(C)C1(O)CC(C(=O)O)(C(C)(C)C)OC1=O (stereo not drawn) | -22.1 | 1.09
Cc1cccc(Cl)c1NC(=O)C1CC(=O)N(c2ccc(Br)cc2)C1 (stereo not drawn) | 19.3 | 1.13
COc1ccc(C(=O)Nc2ccc3oc(-c4ccccc4Cl)nc3c2)cc1Br | 13.8 | 0.926
CS(=O)(=O)N1CCN(C(=O)c2ccccc2F)CC1 | 7.7 | 0.696*
Cc1ccccc1/C=N\N=C1\NC(=O)C(Cc2cccc([N+](=O)[O-])c2)S1 (stereo not drawn) | 14.7 | 1.35*
COC(=O)c1ccccc1NC(=O)CN(c1cccc(C(F)(F)F)c1)S(C)(=O)=O | -1.3 | 1.09
N#CCCS(=O)(=O)Oc1ccccc1 | 0.3 | 1.06
O=C(Nc1ccc(S(=O)(=O)N2CCCCCC2)cc1)C(F)(F)F | 14.0 | 0.766*
CCOC(=O)c1c(NC(=S)Nc2ccc(OC)cc2)sc2c1CCCCC2 | 5.7 | 1.11
Cc1cc(NC(=O)c2ccc(-c3cccc(Cl)c3)o2)ccc1NC(=O)c1ccco1 | -0.7 | 1.09
COc1cccc(/C=C2\SC(=S)N(c3cccc(C)c3)C2=O)c1 | 12.4 | 0.897
CCOC(=O)C1=C(O)/C(=C/c2ccc(Cl)cc2)SC1=Nc1ccc(C)cc1 | -1.4 | 0.814
CCCC(=O)N1CCN(c2ccc(C(=O)c3ccc(C)c(C)c3)cc2F)CC1 | -3.9 | 1.05
O=C(NC1CCCCC1)C12CC3CCC(CC(C3)C1)C2 | 7.2 | 1.2*
COC(=O)COc1ccc(C=C2C(=O)NC(=S)NC2=O)cc1OC | 39.5 | 1.08
COc1cc(/C=C2/C(C)=C(C#N)c3nc(N)c(C#N)c(C)c32)c([N+](=O)[O-])cc1OC | 46.9* | 0.967
COc1ccc(CC(=O)Nc2ccc(C)c(NC(=O)c3ccccc3)c2)cc1OC | -25.6 | 0.972
CCN(CC)c1ccc(-n2c(O)c(C=C3C=Nc4ccccc43)sc2=S)cc1 | 20.3 | 1.09
COC(=O)c1ccccc1-c1ccc(/C=C2/SC(=S)N(CC(=O)O)C2=O)o1 | -2.8 | 1.03
O=C1NC(=S)N/C1=C/c1ccc(OCc2ccccc2)c(Br)c1 | -3.9 | 0.985
